According to the supplement of paper PMC6555819:

Key:
Assay in all cases: PBM binding z-score (relative to random genomic background probes); higher = stronger binding; sequences stand for … in GC…GCGATTGACAGCGTAGAATGAAGG
[1] = test system: FXR:RXRa (NR concentration 270 nM, RXRa partner concentration 90 nM)
In short: (§1)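 The probes on custom Agilent 4×180K protein-binding microarrays were double-stranded, with 34-nt variable regions bearing direct-repeat seeds, single-nucleotide variants, half-site ablations and random human genomic background sequences. Incubation lasted 1 h with ligand-free nuclear receptor dimers in PBS pH 7.4, 2% milk, 0.02% Triton X-100, 1 mM DTT, 0.2 mg/mL BSA and 0.4 mg/ml salmon testes DNA. Antibodies against each partner (one per run) detected bound dimers, and fluorescence scans were regression-normalized. Binding z-scores take the random background probes as reference.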

[2] = test system: LXRa:RXRa (NR concentration 270 nM, RXRa partner concentration 90 nM)
In short: as §1

[3] = test system: LXRa homodimer (NR concentration 270 nM)
In short: as §1

[4] = test system: LXRb:RXRa (NR concentration 270 nM, RXRa partner concentration 90 nM)
In short: as §1

[5] = test system: LXRb homodimer (NR concentration 270 nM)
In short: as §1

[6] = test system: PPARa:RXRa (NR concentration 270 nM, RXRa partner concentration 90 nM)
In short: as §1

[7] = test system: PPARg:RXRa (NR concentration 180 nM, RXRa partner concentration 90 nM)
In short: as §1

[8] = test system: PPARg:RXRa 270nM:90nM, anti-RXR (NR concentration 270 nM, RXRa partner concentration 90 nM)
In short: as §1

[9] = test system: PPARg:RXRa 30nM:10nM, anti-RXR (NR concentration 30 nM, RXRa partner concentration 10 nM)
In short: as §1

[10] = test system: PPARg:RXRa 90nM:30nM, anti-RXR (NR concentration 90 nM, RXRa partner concentration 30 nM)
In short: as §1

[11] = test system: PPARg:RXRa DBDmut IVT, anti-RXR (DBD mutation: RXRa K156A/R161A, NR concentration 270 nM, RXRa partner concentration 90 nM)
In short: as §1

[12] = test system: PPARg:RXRa IVT, anti-PPARg (NR concentration 270 nM, RXRa partner concentration 90 nM)
In short: as §1

[13] = test system: PPARg DBDmut:RXRa IVT, anti-PPARg (DBD mutation: PPARg1 K132A/R137A, NR concentration 270 nM, RXRa partner concentration 90 nM)
In short: as §1

[14] = test system: PPARg DBDmut IVT, anti-PPARg (DBD mutation: PPARg1 K132A/R137A, NR concentration 270 nM)
In short: as §1

[15] = test system: PPARg homodimer (NR concentration 180 nM)
In short: as §1

[16] = test system: PXR:RXRa (NR concentration 270 nM, RXRa partner concentration 90 nM)
In short: as §1

[17] = test system: PXR homodimer (NR concentration 270 nM)
In short: as §1

[18] = test system: RARa:RXR (NR concentration 270 nM, RXRa partner concentration 90 nM)
In short: as §1

[19] = test system: RARa homodimer (NR concentration 270 nM)
In short: as §1

[20] = test system: RARb:RXRa (NR concentration 270 nM, RXRa partner concentration 90 nM)
In short: as §1

Sequence	PBM binding z-score [1]	PBM binding z-score [2]	PBM binding z-score [3]	PBM binding z-score [4]	PBM binding z-score [5]	PBM binding z-score [6]	PBM binding z-score [7]	PBM binding z-score [8]	PBM binding z-score [9]	PBM binding z-score [10]	PBM binding z-score [11]	PBM binding z-score [12]	PBM binding z-score [13]	PBM binding z-score [14]	PBM binding z-score [15]	PBM binding z-score [16]	PBM binding z-score [17]	PBM binding z-score [18]	PBM binding z-score [19]	PBM binding z-score [20]
CCTAGCAGGCCAGGGTCACGCAAGCATTTCGCTT	4.27	3.3	-0.658	3.24	-0.358	4.73	3.11	3.95	0.595	2.58	-0.356	1.95	-1.04	-1.59	1.16	3.96	-0.56	4.99	-0.191	3.4
ATCTCTAGGTGAAGTTCAGTGAAAGATCGATAGA	0.465	0.465	0.0389	0.0201	0.118	1.88	1.57	1.74	0.453	1.35	4.94	4.09	1.05	1.05	0.329	0.872	0.828	0.684	0.618	1.7
CGTACTGGGCCATCAGGTCATTGATATCAACGTT	1.44	1.12	0.948	1.53	-0.168	2.78	2.86	3.82	1.21	3.32	5.01	4.86	0.473	-0.333	1.12	1.67	0.831	1.88	-0.122	1.93
CCAGACAGGTGAGAAGGTAACTCAACCTCGATTA	-0.191	0.167	0.188	0.347	-0.388	0.894	0.669	0.515	0.064	0.437	1.22	0.742	0.229	-0.571	1.06	0.207	0.428	0.706	0.916	0.619
TCATATAGGTAAATGCTAGGTGAAAATCCGATCT	0.903	0.851	0.275	0.71	0.611	1.17	0.91	1.95	4.01	3.06	3.71	2.37	1.79	1.14	1.06	0.505	0.518	0.922	1.61	0.432
GCTGGTAGATCAAGGTTAAGAAAGACTAAGCTAA	0.17	0.885	-0.138	0.378	-0.528	1.12	0.134	1.18	-0.00579	1	-0.391	0.232	-0.0433	-0.0207	-0.421	0.348	-0.246	0.69	0.451	0.949
CGTCCAAGGTCAGAGAGGCCAGTGAATGCCGAGT	4.34	2.95	0.144	2.18	-0.662	3.93	2.04	2.45	-0.0839	1.33	2.19	2.04	-0.142	-0.792	1.17	2.83	2.62	2.56	-0.0378	4.62
TGTCAAATTTCAAAGGTAACGTAAGTATCCACAC	0.556	0.784	-0.0184	0.869	0.492	0.954	0.712	1.41	1.62	1.41	-0.296	1.37	1	1.11	0.532	0.473	0.33	0.98	0.848	1.04
GCGACTGGGGCAGAGCAGGTTACCATAAGGTTGG	0.158	-0.389	-0.79	-0.197	-1.19	0.462	0.564	0.0587	-1.01	-0.178	3.52	2.22	-0.693	-0.694	-0.578	-0.201	-0.162	-0.103	-0.568	0.569
AATACAGGCTCATCGTAGGCCAGAGTACGCACAG	-0.253	-0.407	-0.211	-0.712	-0.726	-0.569	0.784	-0.256	-0.133	-0.254	-0.148	-0.0891	0.24	-0.0374	-0.257	-0.568	-0.37	-0.622	0.466	-0.11
TCATATAGGTAGAAGGTGAAAGTCGGTGTGGTAA	1.26	1.21	0.0834	1.16	-0.0966	3.46	5.61	6.84	5.99	7.35	3.5	2.69	1.46	0.808	1.59	0.746	0.482	1.17	1.42	1.08
CGAACTAGGTCAGAACAGGACACTGAAGGATGAT	1.48	1.37	0.372	0.71	-0.177	3.15	5.08	4.56	1.8	3.43	7.14	7.36	1.14	1.38	0.688	0.996	-0.0376	1.24	0.452	2.9
ACTATTAGTTGACTTAGGGCAACCTATACGACGC	0.173	0.433	0.321	0.316	0.731	0.252	1.02	0.258	0.33	0.444	0.195	0.726	1.42	1.54	0.623	0.356	0.265	0.516	0.697	0.924
CGTCCAAGGTCAGCAGGTCAGTGATAGCGACGTG	5.6	3.86	0.399	2.59	-0.265	4.52	4.13	4.45	1.15	3.05	3.28	3.76	-0.113	-0.161	2.53	3.41	0.512	4.49	1.26	5.45
ATAATGAGGTTACCAAAGATCAGGGAAACGCTTG	1.8	6.12	0.166	3.15	0.596	3.37	3.17	3	1.2	2.35	4.27	3.93	1.55	1.88	0.591	1.51	0.204	1.93	1.22	2.14
CTCGAGAGGTCGGTTGAGGTGAGTATACGGATAA	2.48	1.8	-0.0602	2.2	-0.474	2.93	0.425	0.591	-0.178	0.092	0.581	0.606	-0.792	-0.363	0.728	3.5	0.389	2.64	-0.682	2.05
TTACCCAGGTGAAGGTCGTTGATCCCTCTGTAGA	1.67	1.53	-0.000155	1.21	-0.632	1.77	0.932	1.73	0.687	1.04	1.24	2.58	-0.304	-0.0545	0.499	1.12	0.0205	1.6	-1.08	1.23
AGAATGAGGTTAAGATCAGGGGAACAGAATACAT	2.39	1.58	0.0516	1.98	0.284	3.55	2.33	2.48	0.75	1.88	3.34	2.63	1.57	0.78	1.05	1.43	0.765	2.02	0.798	1.95
TCTAGCAGGCCAGAGGGTGACTCAAGAGGTACGG	-0.401	0.0114	-0.795	-0.373	-1.42	0.54	1.05	2.1	1.99	2.19	0.764	0.183	-1.35	-1.1	-0.406	-0.274	-0.839	-0.247	-1.15	0.306
GCAGACAGGTGAAACGCAGGTAGCTCAGGGTGGC	-0.298	-0.318	-0.974	-0.61	-1.08	0.412	0.213	-0.178	-0.645	-0.382	1.07	0.347	-0.762	-0.471	-0.599	-0.573	-0.785	-0.358	-0.976	0.536
CCTAGTTGGACAAGGTCACACACGCTATAGGTAC	3.57	3.53	1.48	3.58	0.67	4.1	2.58	2.92	0.968	2.08	0.793	2.52	0.526	0.701	3.15	3.9	1.97	4.4	2.1	3.85
GCGACTGGGGCAAAGCAGGCTACCATAAGGTTGG	-0.319	-0.696	-0.699	-0.682	-0.971	0.527	0.941	0.966	-0.413	0.272	4.44	3.34	-0.239	-0.307	-0.349	-0.574	-0.689	-0.126	-1.27	0.579
GCATATAGGTAATACACGGTGAAAGTCCGATTGT	0.145	0.988	0.163	-0.0915	-0.496	0.9	0.912	0.806	0.349	0.684	3.87	2.67	0.895	1.01	0.267	0.213	0.115	0.564	0.666	-0.0307
CCTACTGGGCCACGATAGGTCATTGATTCAGTGA	0.91	3.95	1.66	1.74	-0.503	2.79	2.44	3.11	0.577	1.86	5.57	5.44	0.89	-0.512	1.33	1.49	0.172	2.14	0.152	2.06
CTACCACGGTGAACAAGGTCGTTGATTACTATTC	0.517	0.708	0.301	1.4	-0.058	1.28	0.357	0.508	-0.252	0.141	0.771	0.788	-0.025	-0.267	0.744	1.44	1.01	1.15	0.251	0.76
ACAGACAGGTGAGTGAAGGTAAGTCAGCTGGACG	0.17	0.000763	-0.483	-0.528	-0.65	0.236	0.568	-0.129	-0.0839	-0.0489	0.544	0.594	-0.101	-0.745	-0.0235	-0.37	-0.45	0.0462	-0.141	0.623
CCTACTGGGCCATAGGTCATTGATTCCAATGCTC	1.76	2.08	1.23	2.39	-0.227	5.16	9.89	8.77	8.56	10.3	3.69	5.78	-0.202	0.625	2	2.1	0.286	2.7	-0.287	2.34
TTACCAAGGTGAAAGGTCGTTTATGCACGCCTTG	3.55	3.3	0.773	3.33	0.0475	5.2	8.69	7.73	6.93	8.46	2.69	4.38	1.05	0.279	1.68	3.9	0.719	5.53	0.296	2.75
